The values that follow come from PubChem BioAssay (Tox21).

Experiment [1] can be described thus: qHTS assay to identify small molecule agonists of the peroxisome proliferator-activated receptor delta (PPARd) signaling pathway - cell viability counter screen (AID 743211). Further: nearly all actives have a fitted effect of over 55% in size. A digest of the protocol:
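Viability of GeneBLAzer PPARd UAS-bla HEK293H cells was assessed after 17 h compound incubation at 37C, using CellTiter-Glo reagent added after the reporter read and luminescence recorded 30 min later.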
(Quantitative high-throughput screening tests each substance at several concentrations.)

Experiment [2] addresses Peroxisome proliferator-activated receptor delta (Homo sapiens) (UniProt Q03181). Nature of the experiment: qHTS assay to identify small molecule agonists of the peroxisome proliferator-activated receptor delta (PPARd) signaling pathway (AID 743212; calls by dose curve). A digest of the protocol:
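HEK293H UAS-bla reporter cells, human PPARd system; compounds delivered in DMSO after 5 h plating, then at 37 C. Beta-lactamase FRET read, 2 h RT substrate step.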

Experiment [3] is described as follows: qHTS assay to identify small molecule antagonists of the peroxisome proliferator-activated receptor delta (PPARd) signaling pathway - cell viability counter screen (AID 743213). Further: nearly all actives have a fitted effect of over 50% in size. A digest of the protocol: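 Luminescence from CellTiter-Glo, added after the bla read and incubated 30 min at room temperature, gives viability of HEK293H PPARd-bla cells exposed to compounds for 17 h at 37 C with 300 nM L165041.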

A short description of experiment [4]: qHTS assay to identify small molecule agonists of the farnesoid-X-receptor (FXR) signaling pathway - cell viability counter screen (AID 743218). Further: nearly all actives have a fitted effect of over 45% in size. A digest of the protocol: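 HEK 293T FXR-bla cells; 5 h pre-incubation, 16 h compound exposure at 37 C; LiveBLAzer substrate 2 h RT, then CellTiter-Glo 30 min RT, luminescence.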
Experiment [5] is described as follows: qHTS assay to identify small molecule antagonists of the farnesoid-X-receptor (FXR) signaling pathway - cell viability counter screen (AID 743221; active means well fitted cell-killing curve with a large enough effect in the repeat runs, not every such curve was filed as active; further: nearly all actives have a fitted effect of over 50% in size). A digest of the protocol:
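Quantitative HTS of the Tox21 10K library run in parallel with the beta-lactamase reporter read. HEK 293T cells carrying a UAS-driven bla reporter got compound and 50 uM CDCA (final) for 16 h; ATP-based luminescence followed.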

Experiment [6] concerns the target Vitamin D3 receptor (Homo sapiens) (UniProt P11473). Nature of the experiment: qHTS assay to identify small molecule agonists of the vitamin D receptor (VDR) signaling pathway (AID 743222; calls by dose curve). A digest of the protocol:
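VDR-bla cells, 2,000/well; 4 h preincubation 37C; cpd (DMSO) 16 h; LiveBLAzer B/G substrate 2 h RT; fluorescence intensity read.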

The target is the same in experiment [7]. The experiment in a line: qHTS assay to identify small molecule antagonists of the vitamin D receptor (VDR) signaling pathway (AID 743223; active means well fitted inhibition curve with a large enough effect in the signal ratio in the repeat runs, not every such curve was filed as active; the % refers to the signal ratio). A digest of the protocol:
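Fluorescence from LiveBLAzer B/G FRET substrate, read after 2 h at room temperature, reflects beta-lactamase reporter activity in VDR-bla cells treated 16 h at 37C with compounds and agonist 1alpha,25-dihydroxyvitamin D3 (3 nM final).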

A short description of experiment [8]: qHTS assay to identify small molecule agonists of the vitamin D receptor (VDR) signaling pathway - cell viability counter screen (AID 743224). Further: nearly all actives have a fitted effect of over 50% in size. Further: potency means the concentration at half of the fitted maximal effect. A digest of the protocol:
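Luminescence from CellTiter-Glo, read after 30 min at room temperature, reports viability of VDR-bla cells treated with compounds for 16 h at 37C in the wells used for the beta-lactamase FRET read.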

A short description of experiment [9]: qHTS assay to identify small molecule antagonists of the vitamin D receptor (VDR) signaling pathway - cell viability counter screen (AID 743225). Further: nearly all actives have a fitted effect of over 50% in size. A digest of the protocol: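 Cells (VDR-UAS-bla HEK 293T) are plated, rested 4 h at 37C, dosed with compound and 3 nM final 1-alpha,25-dihydroxy vitamin D3, and incubated 16 h. Viability is taken from CellTiter-Glo luminescence in the reporter wells.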

A short description of experiment [10]: qHTS assay to identify small molecule agonists of the NFkB signaling pathway (AID 1159509; active means well fitted curve in the direction sought with a large enough effect in the signal ratio in the repeat runs, not every such curve was filed as active; the % refers to the signal ratio; further: series mostly up to about 61 µM). A digest of the protocol:
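NFkB-bla ME-180 cells with a beta-lactamase reporter under an NF-kB response element were plated overnight, treated with compounds in DMSO for 5 hr at 37 C, then loaded with FRET substrate for 1.5 hr at room temperature.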

Experiment [11] can be described thus: qHTS assay to identify small molecule agonists of the NFkB signaling pathway - cell viability counter screen (AID 1159515; calls by dose curve; further: series mostly up to about 61 µM; nearly all actives have a fitted effect of over 55% in size). A digest of the protocol: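 Luminescence from CellTiter-Glo (30 min, room temperature) gives viability, measured in the same wells as the beta-lactamase reporter read. Cells were NFkB-bla ME-180, 2,000 per well, treated 5 hr with compounds.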

A short description of experiment [12]: qHTS assay to identify small molecule agonists of the endoplasmic reticulum stress response signaling pathway (AID 1159516; active means well fitted activation curve with a large enough effect in the signal ratio in the repeat runs, not every such curve was filed as active; the % refers to the signal ratio). A digest of the protocol:
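Read-out is beta-lactamase cleavage of a FRET substrate (405 nm excitation; 460 and 530 nm emissions) in ESRE-bla HeLa cells after a 5 hr compound exposure at 37 C. Substrate incubation ran 2 hr at room temperature.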

Experiment [13] in a line: qHTS assay to identify small molecule agonists of the endoplasmic reticulum stress response signaling pathway - cell viability counter screen (AID 1159517; calls by dose curve; further: nearly all actives have a fitted effect of over 50% in size; further: potency means the concentration at half of the fitted maximal effect). A digest of the protocol:
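Cells, HeLa ESRE-bla; density, 1,500/well; dosing, 5 hr at 37 C, 5% CO2; readout, CellTiter-Glo luminescence after 30 min RT.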

Experiment [14] is described as follows: qHTS assay to identify small molecule antagonists of the retinoid-related orphan receptor gamma (ROR-gamma) signaling pathway - cell viability counter screen (AID 1159520). Further: nearly all actives have a fitted effect of over 50% in size. A digest of the protocol:
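Cytotoxicity was read from cellular ATP (CellTiter-Glo luminescence) after 16 hr at 37 C with 1 uM doxycycline induction. The inducer was added 2 hr after compound transfer to Tet-on ROR gamma CHO cells.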

In experiment [15] the target is Nuclear receptor ROR-gamma (Homo sapiens) (UniProt P51449). The experiment in a line: qHTS assay to identify small molecule antagonists of the retinoid-related orphan receptor gamma (ROR-gamma) signaling pathway (AID 1159521; further: nearly all actives have a fitted effect of over 50% in size; further: potency means the concentration at half of the fitted maximal effect). A digest of the protocol: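 RORγ antagonism is scored from reduced reporter luminescence in Tet-on CHO cells. Induction used 1 uM final doxycycline hyclate for 16 h at 37 C, following a 2 h compound exposure.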

Experiment [16] can be described thus: qHTS assay to identify small molecule agonists of the AP-1 signaling pathway - cell viability counter screen (AID 1159525; calls by dose curve; further: nearly all actives have a fitted effect of over 55% in size). A digest of the protocol: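 Luminescent ATP readout (Cell Titer Glo, 30 min RT), normalised to DMSO and tetra n-octyl ammonium bromide controls. Cells were ME-180 AP-1-bla in 0.5% dialyzed FBS Opti-MEM, with a 5 h, 37 °C compound exposure.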

Experiment [17] can be described thus: qHTS assay to identify small molecule agonists of the AP-1 signaling pathway (AID 1159526; calls by dose curve).
The target of experiment [18] is Peroxisome proliferator-activated receptor delta (Homo sapiens) (UniProt Q03181). The experiment in a line: qHTS assay to identify small molecule antagonists of the peroxisome proliferator-activated receptor delta (PPARd) signaling pathway (AID 743215; active means well fitted inhibition curve with a large enough effect in the signal ratio in the repeat runs, not every such curve was filed as active; the % refers to the signal ratio;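 further: cells stimulated with agonist L165041 at 300 nM final during compound exposure; series mostly up to about 62 µM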). A digest of the protocol: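 Read-out is beta-lactamase FRET fluorescence, measured 2 h after substrate addition at room temperature. Beforehand, UAS-bla HEK293H cells carrying the PPARd reporter were exposed to compounds with L165041 at 300 nM final for 17 h at 37 C.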
Peroxisome proliferator-activated receptor delta (Homo sapiens), sequence (Q03181 whole entry, looked up): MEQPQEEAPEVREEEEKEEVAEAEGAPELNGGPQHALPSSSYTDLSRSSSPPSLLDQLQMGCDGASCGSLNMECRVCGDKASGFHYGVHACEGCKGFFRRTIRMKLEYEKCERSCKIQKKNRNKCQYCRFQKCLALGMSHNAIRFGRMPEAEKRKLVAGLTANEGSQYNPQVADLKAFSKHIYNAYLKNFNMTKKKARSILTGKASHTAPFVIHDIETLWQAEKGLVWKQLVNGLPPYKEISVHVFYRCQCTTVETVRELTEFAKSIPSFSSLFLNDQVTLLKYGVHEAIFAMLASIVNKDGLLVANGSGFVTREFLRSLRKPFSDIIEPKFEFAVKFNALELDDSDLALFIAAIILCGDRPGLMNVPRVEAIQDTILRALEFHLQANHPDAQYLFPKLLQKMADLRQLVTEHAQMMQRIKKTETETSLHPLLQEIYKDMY

The target in experiment [19] is Bile acid receptor (Homo sapiens) (UniProt Q96RI1). The experiment in a line: qHTS assay to identify small molecule antagonists of the farnesoid-X-receptor (FXR) signaling pathway (AID 743217; active means well fitted inhibition curve with a large enough effect in the signal ratio in the repeat runs, not every such curve was filed as active; the % refers to the signal ratio). A digest of the protocol:
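HEK 293T FXR-UAS-bla, 5000 cells/well; compound + CDCA 50 uM final; 16 h, 37 °C; B/G FRET substrate 2 h RT; fluorescence.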

Values joined by “and” are separate entries in the source; they are usually repeats but may differ in a detail not shown here. Equal entries are not always repeated. Records with an inconclusive call do not appear. More than one record can exist for a structure, and the calls need not agree. Active and inactive are the calls of the source. Unless noted, the call rests on the fitted dose curve; in most records, active means well fitted curve in the direction sought with a large enough effect in the repeat runs; inconclusive means weak or mixed curves; inactive means no such curve, though single readings can be large; an effect the other way counts as inactive or inconclusive.

Vitamin D3 receptor (Homo sapiens), sequence (P11473 whole entry, looked up): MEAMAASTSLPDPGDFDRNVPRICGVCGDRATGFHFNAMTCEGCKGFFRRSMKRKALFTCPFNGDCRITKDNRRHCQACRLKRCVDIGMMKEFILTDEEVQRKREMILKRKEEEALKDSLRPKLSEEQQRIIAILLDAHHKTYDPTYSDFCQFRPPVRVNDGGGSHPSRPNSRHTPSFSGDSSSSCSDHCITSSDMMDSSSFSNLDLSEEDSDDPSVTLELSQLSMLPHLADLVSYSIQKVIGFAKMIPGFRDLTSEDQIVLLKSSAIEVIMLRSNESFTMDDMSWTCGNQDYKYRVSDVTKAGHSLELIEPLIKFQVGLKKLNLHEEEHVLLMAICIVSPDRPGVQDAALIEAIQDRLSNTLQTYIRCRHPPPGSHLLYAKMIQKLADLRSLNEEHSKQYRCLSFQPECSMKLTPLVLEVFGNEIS
Bile acid receptor (Homo sapiens), sequence (Q96RI1 whole entry, looked up): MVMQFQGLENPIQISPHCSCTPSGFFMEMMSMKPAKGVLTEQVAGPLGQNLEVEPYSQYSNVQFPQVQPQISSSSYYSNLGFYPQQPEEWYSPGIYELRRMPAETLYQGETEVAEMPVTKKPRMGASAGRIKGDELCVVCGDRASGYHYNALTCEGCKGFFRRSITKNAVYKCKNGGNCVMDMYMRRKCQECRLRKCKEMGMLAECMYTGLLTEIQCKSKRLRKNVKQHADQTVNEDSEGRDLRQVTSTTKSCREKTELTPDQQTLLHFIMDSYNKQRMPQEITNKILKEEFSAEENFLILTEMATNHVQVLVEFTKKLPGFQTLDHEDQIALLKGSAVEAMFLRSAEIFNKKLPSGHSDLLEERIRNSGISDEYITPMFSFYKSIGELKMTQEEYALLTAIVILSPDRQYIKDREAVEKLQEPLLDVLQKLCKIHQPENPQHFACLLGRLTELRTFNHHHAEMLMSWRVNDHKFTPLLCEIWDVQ

With `NC(=O)N/N=C/c1ccc([N+](=O)[O-])o1`, the Potency result in experiment [1], in experiment [3], in experiment [4], in [7], in experiment [8] and in [15] was “inactive” throughout. In experiment [17], the Potency result is “inactive”. The result in experiment [2], in experiment [5], in [6], in experiment [9], in experiment [10] and in [11] was inactive. Further, the molecule was classed as inactive in experiment [12], in experiment [14] and in [16]. The Potency result in [13] is “inactive and 49 µM (active)”.
Consider `Oc1cccc(O)c1`, for which the Potency result in [1], in [3], in experiment [19], in experiment [4], in [7] and in experiment [8] was “inactive” each time. For the same molecule, the Potency result in experiment [13], in experiment [15] and in experiment [17] was “inactive” in each case. The outcome in experiment [2], in [18], in experiment [5], in experiment [6], in experiment [9] and in [10] was inactive. For the same molecule, the call in [11], in [12] and in [14] was inactive.
Turning to `COC(=O)c1ccc(C=O)cc1`, the Potency entry in experiment [1], in [3], in experiment [19], in experiment [4], in experiment [7] and in [8] was “inactive” throughout. For the same molecule, the Potency result in experiment [13], in [15] and in experiment [17] was “inactive” each time. In addition, the result in [2], in experiment [18], in experiment [5], in experiment [6], in [9] and in experiment [10] was inactive. Moreover, the molecule was called inactive in [11], in experiment [12], in [14] and in experiment [16].
As to `CCCCNC(=O)NS(=O)(=O)c1ccc(N)cc1`, the Potency entry in [1], in [3], in [4], in experiment [7], in experiment [8] and in [13] was “inactive” throughout. Moreover, the Potency result in experiment [15] and in [17] was “inactive” each time. The outcome in experiment [2], in [18], in [5], in experiment [6], in [9] and in experiment [10] was inactive. For the same molecule, the call in [11], in experiment [12], in experiment [14] and in experiment [16] was inactive.
In the case of `Cc1cnc(NC(=O)C2=C(O)c3ccccc3S(=O)(=O)N2C)s1`, the Potency entry in experiment [1], in experiment [3], in [19], in experiment [4], in experiment [13] and in experiment [15] was “inactive” each time. Also, the Potency entry in experiment [17] was “inactive”. The call in [2], in [18], in [5], in experiment [10], in [11] and in experiment [12] was inactive. Also, the call in experiment [14] was inactive.
With `CC(=O)Oc1ccccc1C(=O)O`, the Potency result in experiment [1], in experiment [3], in [4], in experiment [7], in [8] and in experiment [13] was “inactive” throughout. Also, the Potency result in experiment [15] and in experiment [17] was “inactive” in each case. The call in [5], in [6], in experiment [9], in experiment [10], in experiment [11] and in [12] was inactive. Besides, the molecule was classed as inactive in experiment [14] and in experiment [16].
For the molecule `CCn1cc(C(=O)O)c(=O)c2ccc(C)nc21`, the Potency entry in experiment [1], in [3], in [19], in [4], in experiment [7] and in [8] was “inactive” in each case. Further, the Potency result in [13], in experiment [15] and in experiment [17] was “inactive” throughout. Besides, the result in experiment [2], in experiment [18], in experiment [5], in experiment [6], in experiment [9] and in [10] was inactive. In addition, the call in experiment [11], in [12] and in [14] was inactive.
Regarding `O=C1OC(c2ccc(O)cc2)(c2ccc(O)cc2)c2ccccc21`, the Potency entry in experiment [1], in [3], in experiment [4], in experiment [7] and in [13] was “inactive” throughout. Also, the outcome in experiment [5], in [6], in experiment [9], in [10], in experiment [11] and in experiment [12] was inactive. Besides, the molecule was called inactive in experiment [14] and in [16]. The Potency in experiment [8] is 48.7 µM (active) and inactive; in [15] it was 8.57 µM (active) and inactive.
